Seven compounds from PubChem BioAssay AID2476 (The Scripps Research Institute Molecular Screening Center, 2010) can be followed below.

A number with no mark means an inactive call. No rule for the calls is given here.

The nature of this test: DNA binding via dye displacement – biochemical, fluorescence, dose response, counter-screen for HCV NS3 helicase inhibitor project, late-stage follow-up (AID 2476). As to conditions: DNA fluorescent intercalator displacement.
Take `COc1cc(C2C(C(=O)c3ccc(C)o3)=C(O)C(=O)N2c2cc(C)on2)ccc1OCc1ccccc1` (configuration not stated): the IC50 – broadly, the point on the concentration scale where inhibition reaches its midpoint – was more than 79.4 µM.
Under `CCCCCOc1ccc(C2C(C(=O)c3ccc(C)o3)=C(O)C(=O)N2c2cc(C)on2)cc1` (configuration not stated) stands more than 79.4 µM; under `COc1cccc(-n2c(SCc3cc(=O)oc4cc(O)c(O)cc34)nc3ccccc3c2=O)c1`, more than 79.4 µM; under `Cc1ccc(C(=O)C2=C(O)C(=O)N(Cc3ccco3)C2c2cccc(Cl)c2)o1` (configuration not stated), more than 79.4 µM.
Under `COc1ccc(C=NNC(=O)c2cc(O)c(O)c(O)c2)cc1COc1ccc(C(=O)OCC(C)C)cc1` stands more than 79.4 µM; under `Cc1cc(N2C(=O)C(O)=C(C(=O)c3ccc(C)o3)C2c2ccc(OCc3ccccc3)cc2)no1` (configuration not stated), more than 79.4 µM; under `CCOc1cccc(C2C(C(=O)c3ccc(C)o3)=C(O)C(=O)N2Cc2ccccc2)c1` (configuration not stated), more than 79.4 µM.
